From PubChem BioAssay (NCI)
About 83,000 compounds went through this panel and 20% of them were active in at least one assay; those are over-represented in the sample as a whole.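 For each line, cells grew in 96-well plates with the test compound present at a single concentration for 48 hours.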 A number with no mark means an inactive call. Activity calls are given as the source filed them. How the source made its calls: active means growth percent below 10; inactive means the rest.

Experiments:
Test in all cases: NCI-60 one-dose screen, 48 h (100 = growth as untreated, 0 = no growth, -100 = all killed)
Conditions in all cases: 10 µM unless noted
[1] = test system: DU-145 prostate
[2] = test system: K-562 leukemia
[3] = test system: MALME-3M melanoma
[4] = test system: MDA-MB-231 breast
[5] = test system: RXF 393 renal
[6] = test system: SF-268 CNS
[7] = test system: SF-539 CNS
[8] = test system: M14 melanoma
[9] = test system: HCT-15 colon
[10] = test system: HT29 colon
[11] = test system: SNB-75 CNS
[12] = test system: SNB-19 CNS
[13] = test system: PC-3 prostate
[14] = test system: SK-MEL-5 melanoma
[15] = test system: UACC-62 melanoma
[16] = test system: LOX IMVI melanoma
[17] = test system: SK-MEL-28 melanoma
[18] = test system: SF-295 CNS
[19] = test system: UACC-257 melanoma
[20] = test system: U251 CNS

Structure (SMILES): O=C1Nc2ccccc2/C1=C/C(=N/c1nnc(-c2ccc(Cl)cc2)s1)c1ccccc1
- growth [1]: 30.5%
- growth [2]: 8.67% (active)
- growth [3]: -26.5% (active)
- growth [4]: 35.5%
- growth [5]: -63.3% (active)
- growth [6]: 55.9%
- growth [7]: 27.9%
- growth [8]: 52.2%
- growth [9]: 3.35% (active)
- growth [10]: -56.3% (active)
- growth [11]: 76.4%
- growth [12]: 100%
- growth [13]: 75.7%
- growth [14]: 78.3%
- growth [15]: 51.7%
- growth [16]: -79.3% (active)
- growth [17]: 61.2%

Structure (SMILES): CCC(c1ccc(O)cc1)C(CC)c1ccc(O)c(F)c1 (configuration not stated)
- growth [1]: 97.6%
- growth [2]: 47.4%
- growth [3]: 85.2%
- growth [4]: 97.2%
- growth [5]: 92.6%
- growth [6]: 82.6%
- growth [18]: 84.9%
- growth [19]: 89%
- growth [9]: 78.2%
- growth [10]: 102%
- growth [11]: 78.7%
- growth [12]: 125%
- growth [20]: 89.8%
- growth [13]: 72.1%
- growth [14]: 66.4%
- growth [15]: 59.4%
- growth [16]: 87.2%
- growth [17]: 78.9%

Structure (SMILES): COc1cnc2c(c1)C(=O)c1c-2n(CCCN2CCNCC2)c(=O)c2cc([N+](=O)[O-])ccc12
- growth [1]: -85.1% (active)
- growth [2]: -50.1% (active)
- growth [3]: -71.4% (active)
- growth [4]: -77.4% (active)
- growth [5]: 0.0319% (active)
- growth [6]: -66.6% (active)
- growth [18]: -14.7% (active)
- growth [19]: 46.3%
- growth [8]: -83.1% (active)
- growth [10]: -80% (active)
- growth [12]: -40.7% (active)
- growth [20]: -93.3% (active)
- growth [13]: -82.3% (active)
- growth [14]: -7.99% (active)
- growth [15]: -82% (active)
- growth [16]: -86.5% (active)
- growth [17]: -76.6% (active)

Structure (SMILES): CCC(C)[C@@H]1NC(=O)[C@@H]2CCCN2C(=O)[C@H](Cc2ccccc2)NC(=O)[C@@H]2CCCN2C(=O)[C@H](Cc2ccccc2)NC(=O)[C@@H]2CCCN2C(=O)[C@H](Cc2ccccc2)NC1=O (some centres not stated)
- growth [1]: 118%
- growth [2]: 91.5%
- growth [3]: 126%
- growth [4]: 104%
- growth [5]: 111%
- growth [6]: 119%
- growth [7]: 109%
- growth [8]: 105%
- growth [9]: 103%
- growth [10]: 113%
- growth [11]: 76.7%
- growth [12]: 103%
- growth [13]: 90.7%
- growth [14]: 100%
- growth [15]: 99.9%
- growth [16]: 103%
- growth [17]: 95%

Structure (SMILES): CCCCNc1ccc2c3c1cccc3c(=O)n1c3ccccc3nc21
- growth [1]: 99.4%
- growth [2]: 78.8%
- growth [3]: 89.3%
- growth [4]: 79.8%
- growth [5]: 104%
- growth [6]: 101%
- growth [7]: 103%
- growth [8]: 93.1%
- growth [9]: 76.2%
- growth [10]: 80.4%
- growth [11]: 73.4%
- growth [12]: 101%
- growth [13]: 85.5%
- growth [14]: 75.5%
- growth [15]: 85.9%
- growth [16]: 75.9%
- growth [17]: 103%

Structure (SMILES): O=C1Nc2ccccc2C12CC(c1ccc(Cl)cc1)=NN2 (configuration not stated)
- growth [1]: 115%
- growth [2]: 94.5%
- growth [3]: 105%
- growth [4]: 89.8%
- growth [5]: 99.4%
- growth [6]: 106%
- growth [7]: 99.2%
- growth [8]: 98.7%
- growth [9]: 97.7%
- growth [10]: 97.1%
- growth [11]: 76%
- growth [12]: 90.9%
- growth [13]: 78.2%
- growth [14]: 92.4%
- growth [15]: 95%
- growth [16]: 99.5%
- growth [17]: 97.7%

Structure (SMILES): c1ccc(-c2nc(N3CCOCC3)c3c4c(sc3n2)CCCCC4)nc1
- growth [1]: 71.5%
- growth [2]: 58%
- growth [3]: 32.6%
- growth [4]: 60.4%
- growth [5]: 55.4%
- growth [6]: 65.5%
- growth [18]: 49.2%
- growth [19]: 75.7%
- growth [9]: 59.5%
- growth [10]: 54.5%
- growth [12]: 62.5%
- growth [20]: 59.9%
- growth [13]: 41.7%
- growth [14]: 23.4%
- growth [15]: 56.1%
- growth [16]: 83.2%
- growth [17]: 61.8%

Structure (SMILES): COc1ncc(-c2ccc3ncnc(Nc4cccc(Cl)c4)c3c2)cc1NS(C)(=O)=O
- growth [1]: 27.4%
- growth [2]: 56.3%
- growth [3]: -2.69% (active)
- growth [4]: 43.8%
- growth [5]: 7.92% (active)
- growth [6]: 44.8%
- growth [18]: 32.1%
- growth [8]: 46.9%
- growth [9]: 30.8%
- growth [10]: 22.3%
- growth [11]: 9.09% (active)
- growth [12]: 37.6%
- growth [20]: 46.8%
- growth [13]: 25.9%
- growth [14]: 23.3%
- growth [15]: 19.1%
- growth [16]: 35.3%

Structure (SMILES): N=c1c2ccccc2nc2n1CCCCC2
- growth [1]: 118%
- growth [2]: 121%
- growth [3]: 107%
- growth [4]: 110%
- growth [5]: 110%
- growth [6]: 106%
- growth [18]: 109%
- growth [19]: 110%
- growth [9]: 110%
- growth [10]: 110%
- growth [11]: 99.7%
- growth [12]: 103%
- growth [20]: 101%
- growth [13]: 116%
- growth [14]: 100%
- growth [15]: 106%
- growth [16]: 106%
- growth [17]: 103%

Structure (SMILES): O=C1Nc2ccccc2/C1=C/C(=N/c1nnc(-c2ccccc2)s1)c1ccccc1
- growth [1]: 34.4%
- growth [2]: 20.4%
- growth [3]: 37.8%
- growth [4]: 54.5%
- growth [5]: 27.1%
- growth [6]: 60.4%
- growth [7]: 52.7%
- growth [8]: 75.7%
- growth [9]: 19.8%
- growth [10]: -36.3% (active)
- growth [11]: 78.7%
- growth [12]: 103%
- growth [13]: 78.4%
- growth [14]: 93.9%
- growth [15]: 71.5%
- growth [16]: -86.3% (active)
- growth [17]: 86.4%

Structure (SMILES): O=C1c2cccnc2C(=O)c2c1c(C(=O)OCCN1CCOCC1)c1ccccn21
- growth [1]: -20.3% (active)
- growth [2]: -16% (active)
- growth [3]: -64.8% (active)
- growth [4]: 9.01% (active)
- growth [5]: 10.7%
- growth [6]: 13%
- growth [18]: -47% (active)
- growth [19]: -47% (active)
- growth [8]: -58.7% (active)
- growth [10]: -35.4% (active)
- growth [11]: -13.9% (active)
- growth [12]: 3.55% (active)
- growth [20]: -47.5% (active)
- growth [13]: 15.3%
- growth [15]: -52.7% (active)
- growth [16]: -46% (active)
- growth [17]: -3.26% (active)

Structure (SMILES): O=C(O)c1c([N+](=O)[O-])cnc2ccccc12
- growth [1]: 116%
- growth [2]: 112%
- growth [3]: 88.4%
- growth [4]: 107%
- growth [5]: 110%
- growth [6]: 104%
- growth [18]: 102%
- growth [19]: 97.1%
- growth [9]: 109%
- growth [10]: 107%
- growth [11]: 88.4%
- growth [12]: 91%
- growth [20]: 106%
- growth [13]: 104%
- growth [15]: 99.4%
- growth [16]: 97.6%
- growth [17]: 125%

Structure (SMILES): O=S(=O)(NCCCNc1cc(-c2cn(-c3ccccc3)nc2-c2ccccc2)ccn1)c1ccc(C(F)(F)F)cc1
- growth [1]: 75.9%
- growth [2]: 15.8%
- growth [3]: 70%
- growth [4]: 52.5%
- growth [5]: 48%
- growth [6]: 58.2%
- growth [18]: 38.8%
- growth [8]: 53.1%
- growth [9]: 41%
- growth [10]: 20.5%
- growth [12]: 66.9%
- growth [20]: 44.4%
- growth [13]: 17.6%
- growth [15]: 69.8%
- growth [16]: 54%

Structure (SMILES): CCN(CC)CCCCNc1ccc(NCCCCN(CC)CC)c2c1C(=O)c1ccccc1C2=O
- growth [1]: 94.1%
- growth [2]: 1.87% (active)
- growth [3]: 132%
- growth [4]: 80.5%
- growth [5]: 74.9%
- growth [6]: 101%
- growth [18]: 110%
- growth [19]: 97.9%
- growth [10]: -54.8% (active)
- growth [11]: 142%
- growth [12]: 106%
- growth [20]: 85.5%
- growth [13]: 94.1%
- growth [14]: 106%
- growth [15]: 111%
- growth [16]: -56.6% (active)
- growth [17]: 116%

Structure (SMILES): O=C1Nc2ccc(Br)cc2C12CC(c1ccccc1)=NN2 (configuration not stated)
- growth [1]: 69.9%
- growth [2]: 23.8%
- growth [3]: 37.9%
- growth [4]: 50.6%
- growth [5]: 61.4%
- growth [6]: 58.7%
- growth [7]: 32.9%
- growth [8]: 28.2%
- growth [9]: 32.7%
- growth [10]: 12.1%
- growth [11]: 28.1%
- growth [12]: 69.1%
- growth [13]: 29.4%
- growth [14]: 23.9%
- growth [15]: 48.2%
- growth [16]: 51.9%
- growth [17]: 56.2%

Structure (SMILES): COc1ccc(/C=C2\N=C3SC=C(N)N3C2=O)cc1
- growth [1]: 26.5%
- growth [2]: 5.29% (active)
- growth [3]: -15.3% (active)
- growth [4]: 42.5%
- growth [5]: -21.2% (active)
- growth [6]: 37.3%
- growth [7]: 26.7%
- growth [8]: 24.8%
- growth [9]: 20.7%
- growth [10]: 9.12% (active)
- growth [11]: 25.2%
- growth [12]: 53.8%
- growth [13]: 20.6%
- growth [14]: 4.65% (active)
- growth [15]: 23%
- growth [16]: -47.5% (active)
- growth [17]: 43.7%
